From PubChem
Rows were chosen to be rich in hits. Some 2.2% of all compounds tested hit in one or more screens of this group.
ANO1 block: TMEM16A chloride channel inhibitors, primary screen, cell-based, HTS; Anoctamin-1 (Mus musculus), Q8BHY3; HEK293 TMEM16A/YFP iodide influx fluorescence, ionomycin; normalized B-score (activity score, 25-100; higher = stronger inhibition) at 10 µM; 310,000 tested, 1.2% active;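 active means ratio plate-corrected score three or more library SD toward inhibition, starting fluorescence score within five deviations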;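 further: score derived from kinetic fluorescence span divided by baseline fluorescence per well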
M1 ag parental: counter-screen for M1 agonists: effect in parental CHO-K1 cells. 360,000 tested, 0.48% active. Fluo-8 calcium fluorescence; scaled to maximal ATP response, vehicle zero. activation, % at 3 µM. AID 602248, 2012; in the data active means activation above about 15%;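 further: untransfected CHO-K1 host cells lacking M1 receptor as counterscreen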
ANO1 activ: TMEM16A chloride channel activators or potentiators, primary screen, cell-based, HTS. HEK293 TMEM16A/YFP-H148Q/I152L, iodide quench fluorescence; hits give low values. B-score at 10 µM. 340,000 tested, 0.3% active. AID 623877, 2012;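 active means fluorescence-ratio B-score plate-corrected deviation score at least 3 library SD below zero, with starting fluorescence score within 5 deviations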;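 further: channel opened by trigger with iodide after compound preincubation; score built on the fluorescence ratio of max minus min over baseline; more negative score means more quench and so TMEM16A activation or potentiation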
NTR1 agonist: agonists of human NTR1, primary screen, imaging, U2OS cells, beta-arrestin-GFP, high content; Neurotensin receptor type 1 (Homo sapiens), P30989; NTR1-U2OS beta-arrestin-GFP spot imaging, agonist mode; activation, % at 20 µM; 330,000 tested, 0.17% active; AID 493036, 2011;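 active means activation at or above 40% of the spot to cytoplasm intensity ratio, with at least 20 cells analyzed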
Target sequence (P30989 whole entry, looked up): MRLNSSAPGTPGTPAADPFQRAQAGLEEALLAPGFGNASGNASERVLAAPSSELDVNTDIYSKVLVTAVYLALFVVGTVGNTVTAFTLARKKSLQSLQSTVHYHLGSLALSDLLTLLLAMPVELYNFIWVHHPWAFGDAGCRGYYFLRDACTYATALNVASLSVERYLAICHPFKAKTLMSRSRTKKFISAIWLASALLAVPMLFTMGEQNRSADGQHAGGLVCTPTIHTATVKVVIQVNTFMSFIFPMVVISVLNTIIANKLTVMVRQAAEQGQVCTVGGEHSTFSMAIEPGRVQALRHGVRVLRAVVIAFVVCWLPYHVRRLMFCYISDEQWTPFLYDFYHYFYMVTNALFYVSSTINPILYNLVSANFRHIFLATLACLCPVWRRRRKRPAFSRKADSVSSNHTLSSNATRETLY
CHO-K1 Ca antag: nonselective inhibitor or artifact in parental CHO-K1 cells | inhibition, % at 3 µM | AID 602250 | ATP-induced calcium, Fluo-8 fluorescence | 360,000 tested, 0.6% active;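 active means inhibition above a per-plate cutoff, the plate's mean sample inhibition plus 3 SD, cut at about 24% in these data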
CHO-K1 Ca PAM: nonselective calcium activators in parental CHO-K1 cells, primary screen, counter-screen for M1 PAM project, cell-based, Fluo-8 calcium fluorescence, full deck, 1536-well; 360,000 tested, 0.02% active; activation, % at 3 µM; ATP EC20; 0% at ATP EC20, 100% at ATP max;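 active means activation above the run cutoff, the mean activation of all test compounds plus 3 SD, cut at about 40% in these data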;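 further: peak over basal fluorescence ratio in a 140 s read after ATP addition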
Large screens that a line does not name were inactive.

CN(C)S(=O)(=O)c1ccc2oc(SCC(=O)c3c(N)n(C4CC4)c(=O)[nH]c3=O)nc2c1	M1 ag parental 20 (no result: ANO1 block)
Cc1cc(=O)[nH]c(N/N=C/c2c(C)nn(-c3ccccc3)c2Cl)n1	none
CCc1ccccc1N(C)S(=O)(=O)c1ccc(-c2cc(C)no2)s1	ANO1 activ -28.1
Cc1ccc(C)c(NC(=O)c2cc(C)nc3ccccc23)c1	none
Nc1cc(S(=O)(=O)Nc2ccccc2Cl)ccc1N1CCOCC1	none
CCCOc1ccc(-c2c(C(=O)N/N=C/c3ccncc3)nnn2-c2nonc2N)cc1	ANO1 activ -6.8
COc1ccc(/C=N/N(C(C)=O)c2nc(-c3ccc(C)cc3)cs2)cc1	ANO1 activ -7.17
O=C(O)c1ccccc1-c1c2cc(I)c(=O)c(I)c-2oc2c(I)c(O)c(I)cc12	M1 ag parental 189.6, CHO-K1 Ca antag 70.5
CCC(C)(C(=O)NC1CCCC1)N(Cc1cccs1)C(=O)c1ccc2c(c1)OCO2 (stereo unspecified)	M1 ag parental 16
COc1ccc(/C=C\C(=O)NCC(=O)N/N=C/c2ccc(O)cc2O)cc1	none
O=C(Nc1cccc(C(F)(F)F)c1)N(Cc1ccc(Cl)cc1)CC(O)C(F)(F)F (stereo unspecified)	ANO1 block 100
CCOC(=O)C1=C(C)NC(C)=C(C(=O)OCC)C1c1ccccc1/C=C/C(=O)OC(C)(C)C	NTR1 agonist 47 (no result: M1 ag parental, ANO1 activ, CHO-K1 Ca antag, CHO-K1 Ca PAM)
CC(=O)Oc1ccc2c(C)cc(=O)[nH]c2c1	CHO-K1 Ca antag 26
O=C(Nc1cccnc1)c1ccc(COc2ccccc2Br)o1	none
Cc1cccc(N2CCN(C(c3ccccc3)c3nnnn3C(C)(C)C)CC2)c1C (stereo unspecified)	none
COCCNC(=O)C1CCCN(Cc2cccc(C#N)c2)CC1 (stereo unspecified)	none (no result: ANO1 block, ANO1 activ, NTR1 agonist)
CCc1ccc(OCC(=O)O/N=C(\N)c2ccncc2)c(Br)c1	none
C=CCn1c(CCCOc2ccc(Cl)cc2Cl)nnc1SCC(=O)Nc1nccs1	none (no result: ANO1 activ)
C/C(=N/NC(=O)CNC(=O)c1ccc2c(c1)OCO2)c1ccc2c(c1)CCCC2	CHO-K1 Ca antag 25
Cc1ccc(-n2cc(C(C)(C)C)[nH]c2=S)cc1	CHO-K1 Ca antag 26
CN(CC1CCCO1)S(=O)(=O)c1ccc(C(=O)Nc2ccccc2F)cc1 (stereo unspecified)	none
COc1cccc(CN2CC(C(=O)N(C)C3CCOCC3)CCC2=O)c1 (stereo unspecified)	CHO-K1 Ca antag 29.5
Cc1ccccc1S(=O)(=O)NC(=O)C1(C)CCN1C(=O)Cc1cccs1 (stereo unspecified)	none (no result: ANO1 block, ANO1 activ, NTR1 agonist)
Cn1c(=O)c2c(ncn2CC(=O)OCC(=O)Nc2cccc(C#N)c2)n(C)c1=O	none (no result: ANO1 block, ANO1 activ, NTR1 agonist)
COc1ccc(OCC(=O)NNc2c3ccccc3nc3ccccc23)cc1	NTR1 agonist 58
CCCCNc1ccc(C(CC(N)=O)NC(=O)Cc2cccc3ccccc23)cc1[N+](=O)[O-] (stereo unspecified)	none
COc1ccc(N2C(=O)C3CCCN3C2c2ccc(C)o2)cc1Cl (stereo unspecified)	ANO1 block 25
CC(=O)Nc1cccc(OCC(=O)Nc2ccccc2)c1	none
Cc1nc2c(OCc3ccc(C#N)cc3)cccn2c1N(C)Cc1cccs1	none (no result: ANO1 block, ANO1 activ, NTR1 agonist)
Nc1ccc(S(=O)(=O)NN=Cc2ccccc2[N+](=O)[O-])cc1	none (no result: ANO1 block, NTR1 agonist)
O=C1C=C(NC(=O)Nc2ccc(Cl)c(Cl)c2)CCC1	CHO-K1 Ca antag 29.9
COc1ccc(CCNC(=S)NCCc2ccc(OC)c(OC)c2)cc1OC	ANO1 block 25
Cc1ccccc1NC1=NCC(c2ccc([N+](=O)[O-])cc2)S1 (stereo unspecified)	M1 ag parental 19
CCCCNc1ccc2c3c(cccc13)C(=O)N(CCCC)C2=O	M1 ag parental 348.0, CHO-K1 Ca antag 92.6 (no result: ANO1 block, NTR1 agonist)
COc1cc2c3nnc(-c4ccccc4)c-3cn(Cc3ccc(F)cc3)c2cc1OC	none
O=NN(CC(=O)NNc1ccccc1)CC(=O)NNc1ccccc1	none (no result: ANO1 block, ANO1 activ, NTR1 agonist)
O=C(Nc1cccc(C(=O)N2CCCC2)c1)C1CC1	none (no result: ANO1 block, ANO1 activ, NTR1 agonist)
Cc1cccc(NC(=O)N2CCN(Cc3ccc(Cl)cc3)CC2)c1	none
O=C(NNC(=O)c1cccc(S(=O)(=O)Nc2ccccc2F)c1)c1ccncc1	none (no result: ANO1 block, ANO1 activ, NTR1 agonist)
O=C(Nc1ccc(N2CCN(C(=O)c3ccccc3)CC2)c(Cl)c1)c1ccco1	none
CCCCOC(=O)Nc1ccccc1C(=O)OC	ANO1 activ -13
Cc1nc2sccn2c1-c1csc(NCc2ccccc2)n1	ANO1 block 25
Cc1ccc(N2C(=O)c3cccc4c(N)ccc(c34)C2=O)c2cccnc12	M1 ag parental 22.6
CC(C)CC(=O)OC1C(N2CCOCC2)c2c(ccc(/C=C/C(=O)N3CCOCC3)c2O)OC1(C)C (stereo unspecified)	M1 ag parental 15
O=c1c2ccccc2nc(SCc2ccc([N+](=O)[O-])cc2)n1-c1ccccc1	none
Cc1ccc(C(=O)O)cc1NC(=S)NC(=O)c1ccc(COc2ccccc2)cc1	ANO1 block 25
CC[C@@]1(C(=O)OC)N[C@H](CN(C)C(=O)Nc2ccc(Cl)cc2)[C@@H]2C(=O)N(Cc3ccccc3)C(=O)[C@@H]21	none (no result: ANO1 block, ANO1 activ)
COC(=O)N1CCCCC1c1cc(C(=O)Nc2ccc(OC)cc2C)no1 (stereo unspecified)	none (no result: ANO1 block, ANO1 activ, NTR1 agonist)
CCOC(=O)c1ccc(NC(=O)C(CC)(CC)C(=O)OCC)cc1	CHO-K1 Ca antag 25
CCCc1cc(=O)oc2c(CN3CCCC3)c(O)c(Cl)cc12	CHO-K1 Ca antag 28.8
Cc1c(N(C)C)c(=O)n(-c2ccccc2)n1C	none (no result: ANO1 block)
O=C(Nc1nnc(-c2cccs2)o1)c1cccc(Oc2ccccc2)c1	ANO1 block 25
CCC(C)C(NC(=O)c1ccccc1)C(=O)N1CCN(C(=O)c2ccccc2)CC1 (stereo unspecified)	none (no result: ANO1 block, ANO1 activ, NTR1 agonist)
O=C(C1COc2ccccc2O1)N1CCCCC1 (stereo unspecified)	CHO-K1 Ca antag 23.9 (no result: ANO1 block)
CCN(CC)C(=O)C1=C(C)N(CCCOC)C(=O)C(CC(=O)NC2CCCCC2)C1 (stereo unspecified)	none (no result: ANO1 block, ANO1 activ, NTR1 agonist)
Cc1ccc(S(=O)(=O)N2CCCCC2)cc1C(=O)N(CCc1ccccc1)Cc1ccccc1	none
COc1ccc([C@H]2C[C@@H](n3cc(C4CC4)nn3)[C@H](O)CN2CC2CCCCC2)cc1	none (no result: ANO1 block, ANO1 activ, NTR1 agonist)
